Rows were chosen to be rich in hits. Some 2.3% of all compounds tested hit in one or more screens of this group.
PLC-gamma1 inh – PLC-gamma1 enzyme inhibitors, primary screen, biochemical, fluorescence, purified enzyme. fluorogenic substrate. 1-phosphatidylinositol 4,5-bisphosphate phosphodiesterase gamma-1 (Homo sapiens), P19174. hit rate 0.84% among 370,000. inhibition, % at 12.2 µM; in the data active = inhibition above about 9.5%
PLC-beta3 inh – human PLC-beta3 inhibitors, primary screen, biochemical, fluorescence | inhibition, % at 12.2 µM | AID 720704, 2013 | Purified PLC-beta3, fluorogenic substrate | 1-phosphatidylinositol 4,5-bisphosphate phosphodiesterase beta-3 (Homo sapiens), Q01970 | hit rate 0.18% among 370,000; in the data active = inhibition above about 11%
Target sequence (Q01970 whole entry, looked up): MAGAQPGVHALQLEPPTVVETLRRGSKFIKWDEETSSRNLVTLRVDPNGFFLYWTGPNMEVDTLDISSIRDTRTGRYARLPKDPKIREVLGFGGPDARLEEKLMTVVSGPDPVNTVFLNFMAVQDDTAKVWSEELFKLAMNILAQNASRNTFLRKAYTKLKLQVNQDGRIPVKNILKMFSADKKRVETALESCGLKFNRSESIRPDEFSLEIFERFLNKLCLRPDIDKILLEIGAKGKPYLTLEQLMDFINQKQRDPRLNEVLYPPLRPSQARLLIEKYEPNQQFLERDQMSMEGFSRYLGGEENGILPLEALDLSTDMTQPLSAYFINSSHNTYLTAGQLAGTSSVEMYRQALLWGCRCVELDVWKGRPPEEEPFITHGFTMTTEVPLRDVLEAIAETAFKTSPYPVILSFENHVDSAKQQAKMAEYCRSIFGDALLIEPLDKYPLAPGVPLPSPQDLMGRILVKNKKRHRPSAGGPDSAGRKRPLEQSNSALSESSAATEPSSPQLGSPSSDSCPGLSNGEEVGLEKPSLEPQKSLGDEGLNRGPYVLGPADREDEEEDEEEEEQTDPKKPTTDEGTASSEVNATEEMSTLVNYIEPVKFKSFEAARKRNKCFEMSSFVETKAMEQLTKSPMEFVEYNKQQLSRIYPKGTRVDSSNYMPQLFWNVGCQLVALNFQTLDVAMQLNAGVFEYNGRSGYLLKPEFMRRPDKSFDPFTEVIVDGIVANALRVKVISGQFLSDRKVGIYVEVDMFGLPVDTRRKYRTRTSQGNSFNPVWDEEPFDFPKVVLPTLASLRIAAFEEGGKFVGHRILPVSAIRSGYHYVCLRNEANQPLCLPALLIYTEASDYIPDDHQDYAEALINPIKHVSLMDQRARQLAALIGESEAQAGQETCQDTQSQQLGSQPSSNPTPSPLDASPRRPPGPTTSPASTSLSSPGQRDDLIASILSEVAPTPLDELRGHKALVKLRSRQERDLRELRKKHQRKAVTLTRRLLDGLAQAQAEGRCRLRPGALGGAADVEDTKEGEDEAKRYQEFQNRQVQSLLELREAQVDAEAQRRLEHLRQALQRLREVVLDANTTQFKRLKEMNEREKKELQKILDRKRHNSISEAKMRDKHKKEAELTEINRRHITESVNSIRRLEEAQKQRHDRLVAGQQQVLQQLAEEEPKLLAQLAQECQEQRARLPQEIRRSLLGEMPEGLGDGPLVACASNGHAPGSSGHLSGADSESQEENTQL
LEDGF integ inh – blockers of LEDGF/p75-dependent integrase strand transfer – biochemical, TR-FRET, high throughput, primary screen; HIV-1 integrase (with human LEDGF/p75); TR-FRET IN-LEDGF/p75 DNA integration, Eu/Cy5; inhibition, % at 3.7 µM; hit rate 0.64% among 370,000;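 active = inhibition above the screen-wide mean plus 3 SD, cut at about 13% in these data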;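 also: signal is the Cy5 over europium emission ratio at 671 and 618 nm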
UHRF1 MBD2 ctr – UHRF1 methylated DNA binding inhibitors, primary screen, counter-screen for MBD2 inhibitor project, biochemical, TR-FRET, human UHRF1, single concentration | inhibition, % at 4.4 µM | UHRF1 binding to methylated oligo | hit rate 0.75% among 370,000 | E3 ubiquitin-protein ligase UHRF1 (Homo sapiens), Q96T88; in the data active = inhibition above about 21%;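 also: UHRF1 SRA domain binding a hemimethylated CpG hairpin DNA probe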
MBD2 DNA inh – inhibitors of MBD2 binding to methylated DNA, primary screen, biochemical, TR-FRET, DNA-binding domain, human; Methyl-CpG-binding domain protein 2 (Homo sapiens), Q9UBB5; MBD2 binding to methylated oligonucleotide; inhibition, % at 4.4 µM; hit rate 0.31% among 370,000; in the data active = inhibition above about 13%
Numbers stand for hits; . = inactive.

SMILES	PLC-gamma1 inh	PLC-beta3 inh	LEDGF integ inh	UHRF1 MBD2 ctr	MBD2 DNA inh
CC(c1ccco1)N(C(=O)c1ccccc1NS(=O)(=O)c1cc([N+](=O)[O-])ccc1Cl)c1ccccn1 (configuration not stated)	.	.	.	26.2	.
CCOc1ccc(CN(C)C(=O)c2ccc(S(=O)(=O)N(C)c3ccccc3OC)cc2)cc1	10	.	.	.	.
CCCCCOC(=O)c1c(N)n(CCOC)c2nc3ccccc3nc12	.	.	.	.	.
C=CCN1[C@@H](C)[C@H](c2ccccc2)Oc2cccc(N3CCCC(C)C3)c2S1(=O)=O (some centres not stated)	.	.	.	23	.
COc1ccccc1-c1ocnc1C(=O)Nc1ccc(N2CCOCC2)cc1N1CCOCC1	.	.	.	74	.
CCn1c(SCC(=O)Nc2ccc(C(N)=O)cc2)nc2sc(C)c(C)c2c1=O	.	.	.	.	.
COC(=O)C(C(=O)OC)C1C=CCN(C(C)=O)C1 (configuration not stated)	29	.	.	.	.
COCCn1c(SCC(=O)Nc2ccccc2)nc2c1c(=O)[nH]c(=O)n2C	9.8	.	.	.	.
O=C(CNC(=O)c1ccc(Cl)cc1Cl)OCc1ccccc1	.	.	.	.	.
Clc1ccc2oc(-c3cccnc3)nc2c1	.	.	.	.	.
COc1ccccc1NC(=O)c1ccc(C)c(S(=O)(=O)N2CCCCC2)c1	13	.	.	.	.
C=C(C)Cn1c(N(CCO)Cc2ccccc2)nc2c1c(=O)[nH]c(=O)n2C	.	.	.	84	.
C[C@@H]1COc2cc(N3CCCC3)ccc2S(=O)(=O)N1	.	.	.	21.3	.
Cc1cc(C)n(CCCNC(=O)CCNS(=O)(=O)c2ccccc2C(F)(F)F)n1	.	.	.	24	.
C#CCN1CC(N2CCN(CCO)CC2)CS1(=O)=O (configuration not stated)	.	.	.	.	.
C#CCOCCOCCOCCNc1nc(N2CCN(C(=O)CCCCCCCCCCNC(=O)[C@H](CO)n3cc(CCCSC)nn3)CC2)nc(N2CCN(C(=O)CCCCCCCCCCNC(=O)[C@H](CCCCN)n3cc(CCO)nn3)CC2)n1	.	.	.	25	.
Cc1ccc2cc(CN(C)S(C)(=O)=O)c(=O)[nH]c2c1	.	.	.	35	.
CCc1ccc(OCCNC(=O)c2ccccc2SCc2ccccc2)cc1	.	.	.	.	.
COc1ccc(NC(=O)CN2CCC(C(N)=O)CC2)cc1	.	.	.	.	.
Cn1c(CN2CCCC2)c(C#N)c2ccccc21	.	.	.	65.2	.
COCCCC1CCN(C(=O)C2CCC(=O)N(CCc3ccccc3)C2)CC1 (configuration not stated)	.	.	.	.	.
C/C(=N/NC(=O)c1ccoc1C)c1cccs1	.	.	.	.	.
N/C(=N\OC(=O)c1cc([N+](=O)[O-])ccc1Cl)c1ccccn1	.	.	.	46	.
Cc1ccc(C(C)C)cc1S(=O)(=O)Nc1ccncc1	.	.	.	28	.
C#CCOCCOCCOCCNc1nc(N2CCOCC2)nc(N2CCN(C(=O)CCCCCCCCCCNC(=O)[C@@H]([C@H](C)CC)n3cc(CCCCCN)nn3)CC2)n1	.	.	.	22	.
SMILES	PLC-gamma1 inh	PLC-beta3 inh	LEDGF integ inh	UHRF1 MBD2 ctr	MBD2 DNA inh
Cc1ccc(F)cc1C(=O)N1CCOCC1c1cc(C(=O)Nc2ccccc2)no1 (configuration not stated)	.	.	.	33	.
COc1ccc(CNC(=S)OC2CCC23CCC(c2ccccc2)CC3)cc1 (configuration not stated)	.	.	.	.	.
NC(=O)C1CC(=O)N(c2ccc(OCc3c(Cl)cccc3Cl)cc2)C1 (configuration not stated)	.	.	.	23	.
CN1C(=O)c2cc(NC(=O)Nc3ccccc3)ccc2OC[C@H]2O[C@@H](CC(=O)NC3Cc4ccccc4C3)CC[C@@H]21	.	.	.	.	.
COC(=O)[C@]12C[C@H](CC(=O)N3CCCCC3)C(=O)N(Cc3ccc4c(c3)OCO4)C1=C[C@H](C(C)C)O[C@@H]2C1CC1	.	.	.	.	.
Cc1cccc(C(=O)N2CCC(=O)N(C(COCc3ccccc3)Cc3ccccc3)CC2)c1 (configuration not stated)	15	.	.	.	.
COCCNC(=O)C1CC(=O)N(C2CCCC2)C1 (configuration not stated)	.	.	.	.	.
Cc1cc(C)cc(C(=O)OCCN(C)C2CN(Cc3cn(Cc4ccc([N+](=O)[O-])cc4)nn3)S(=O)(=O)C2)c1 (configuration not stated)	.	.	.	.	.
CC(C)C[C@@H](CNCC(=O)[C@H](Cc1ccccc1)NC(=O)c1[nH]cnc1C(=O)N[C@@H](C)CN)NC(=O)c1nc[nH]c1C(=O)N[C@@H](C)C(=O)O	.	.	.	23	.
CCCOc1cccc(C(=O)NCCCNC(=O)c2ccccn2)c1	.	.	.	48.4	.
CC(=O)N1CCN(c2ccc(NC(=O)c3ccco3)cc2)CC1	.	.	.	.	.
CC(C)(C)c1ccc(-c2nnc(SCC(=O)Nc3ccc(Oc4ccccc4)cc3)n2Cc2ccco2)cc1	.	.	.	.	.
COC(=O)[C@@]1(Sc2ccc(C)cc2)CC(=O)N[C@@H]1c1ccc(C(F)(F)F)cc1	.	.	.	23	.
COc1ccc(NC(=S)NN2CCN(C)CC2)cc1OC	.	.	.	21.6	.
COc1ccc2[nH]c3c(C)c4ccncc4c(C)c3c2c1	.	.	.	35.6	32.6
COC(=O)C1CN(Cc2cn(Cc3ccccc3)nn2)CCS(=O)(=O)N1Cc1ccc(OC)cc1 (configuration not stated)	.	.	.	.	.
CN(CCc1ccccc1)C(=O)c1ccc(NC(=O)Cc2ccc(NC(=O)C3CCCN(C(=O)CCc4ccccc4)C3)cc2)cc1 (configuration not stated)	.	.	.	37.4	.
O=C(COC(=O)CNC(=O)c1ccc(Cl)cc1Cl)NC(=O)NCc1ccccc1	10.9	.	.	.	.
COc1ccc(NC(=O)c2ccccc2Oc2ccccc2)cc1	.	.	.	.	.
CCOC(=O)[C@]12CCCC=C1N(Cc1ccc(OC)cc1)C(=O)[C@@H]2CC(=O)NCCC(C)C	.	.	.	.	.
CCc1ccc(NC(=O)CN(CC(=O)Nc2ccc(CC)cc2)CC(C)O)cc1 (configuration not stated)	11	.	.	.	.
COc1ccc(NC(=O)COc2ccc(C)cc2)c([N+](=O)[O-])c1	.	.	.	.	.
CC(C)NCC(O)c1ccc(O)c(O)c1 (configuration not stated)	.	.	.	.	.
O=C1Cc2cc(S(=O)(=O)N3CCN(c4ccccc4)CC3)ccc2N1	.	.	.	.	.
CCc1ccc(S(=O)(=O)Nc2ccc(O)c3ccccc23)cc1	.	.	.	.	.
